According to PubChem BioAssay (EPA / NIEHS):
Active and inactive are the calls of the source. The calls were made as follows: active = hit-call score of the fitted dose curve at least 0.9, where 1 is the maximum; inactive = score below 0.9.

Read-out: Thrombomodulin, THBD (gene 7056)
Assay: BSK_3C_Thrombomodulin: BioMAP Diversity Plus: 3C Assay for Thrombomodulin Biomarker Activity (AID 2283029)
Conditions: primary human endothelial cells (HUVEC); actives raise or lower the signal
Outline: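 Human umbilical vein endothelial cells were exposed to chemicals for 24 h; cell-surface thrombomodulin quantified by ELISA, with bidirectional fitting against DMSO baseline.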

Question: CCn1c2ccccc2c2cc(N)ccc21 was tested. Which outcome did it give?
Answer: inactive

Question: With COC(=O)c1ccc(C)cc1 as the compound, how does the outcome read?
Answer: inactive

Question: For CN(CCOc1ccc(CC2SC(=O)NC2=O)cc1)c1ccccn1 (configuration not stated), which outcome is on record?
Answer: inactive

Question: With CC(=O)/C=C/C1=C(C)CCCC1(C)C as the compound, how does the outcome read?
Answer: inactive

Question: How did the outcome turn out when BrC1CCC(Br)C(Br)CCC(Br)C(Br)CCC1Br (configuration not stated) was run?
Answer: inactive

Question: How did the outcome turn out when O=C(O)C[C@H](O)C[C@H](O)/C=C/c1c(C2CC2)nc2ccccc2c1-c1ccc(F)cc1 was run?
Answer: inactive

Read-out: Urokinase-type plasminogen activator receptor (uPAR), PLAUR (gene 5329)
Assay: BSK_4H_uPAR: BioMAP Diversity Plus: 4H Assay for Urokinase-type plasminogen activator receptor (uPAR) Biomarker Activity (AID 2283030)
Conditions: primary human endothelial cells (HUVEC); actives raise or lower the signal
Outline: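 Chemicals are dosed onto human vascular endothelial primary cells (umbilical vein). After 24 h, uPAR is read by ELISA. Gain or loss of signal is fitted relative to DMSO.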

Question: How did the AC50 turn out when CCn1c2ccccc2c2cc(N)ccc21 was run?
Answer: 0.152 µM (active)

Question: Which outcome does the source give for COC(=O)c1ccc(C)cc1 here?
Answer: inactive

Question: For CN(CCOc1ccc(CC2SC(=O)NC2=O)cc1)c1ccccn1 (configuration not stated), which AC50 is on record?
Answer: 11.6 µM (active)

Question: With CC(=O)/C=C/C1=C(C)CCCC1(C)C as the compound, how does the outcome read?
Answer: inactive

Question: With BrC1CCC(Br)C(Br)CCC(Br)C(Br)CCC1Br (configuration not stated) as the compound, how does the AC50 read?
Answer: 4.6 µM (active)

Question: With O=C(O)C[C@H](O)C[C@H](O)/C=C/c1c(C2CC2)nc2ccccc2c1-c1ccc(F)cc1 as the compound, how does the outcome read?
Answer: inactive
